Reference: PubChem BioAssay (Tox21)
Records with an inconclusive call do not appear. Values without a mark were called inactive. Calls of active or inactive are those of the source. Calls come from the whole dose curve; as a rule, active = well fitted cell-killing curve with a large enough effect in the repeat runs; inconclusive = weak or mixed curves, or effect the other way; inactive = no such curve, though single readings can be large or run the other way.
% is set by controls: 0 for no effect and ±100 for the full control effect.

Assay: qHTS assay to identify small molecule agonists of the farnesoid-X-receptor (FXR) signaling pathway - cell viability counter screen (AID 743218); note: nearly all actives have a fitted effect of over 45% in size
Settings: FXR-bla HEK293T viability, CellTiter-Glo luminescence, 16 h; series mostly up to 62.6 µM; viability change, negative = cytotoxic: at the top concentration
From the text: U.S. Tox21 Program National Center for Advancing Translational Sciences [NCATS] NIH Chemical Genomics Center [NCGC] U.S. Environmental Protection Agency [EPA] National Institutes of Environmental Health Sciences [NIEHS] National Toxicology Program [NTP] U.S. Food and Drug Administration [FDA] Tox21 Assay Overview: The farnesoid-X-receptor (FXR), a nuclear hormone receptor, is highly expressed in liver, intestine, kidney and adrenal cortex. Natural ligands of FXR are the bile acids (Cholic acid, Chenodeoxy cholic acid etc). FXR is an important regulator of diverse metabolic pathways, including the bile acid homeostasis, lipid and glucose metabolisms. FXR regulates the expression of target genes by binding either as a monomer or as a heterodimer with the retinoid X receptor (RXR). Numerous studies have reported that FXR exerts protective function during cholestasis, diabetes, liver regeneration, and cancer. To identify compounds that activate FXR signaling, GeneBLAzer FXR-UAS-bla HEK 293T cell line (Invitrogen, Carlsbad, CA) containing a beta-lactamase reporter gene under the control of a UAS response element was used to screen the Tox21 10K compound library. The cytotoxicity of the Tox21 compound library against the FXR-bla cell line was tested in parallel by measuring the cell viability using CellTiter-Glo assay in the same wells.
Tox21 Assay Protocol Summary: FXR-bla cells were dispensed at 5000 cells/5uL/well in 1536-well black wall/clear bottom plates using a Multidrop Combi (Thermo Fisher Scientific, Waltham, MA) dispenser. After the assay plates were incubated at 37 C and 5% CO2 for 5 h, 23 nL of compounds dissolved in DMSO, positive controls or DMSO only was transferred to the assay plate by a Pintool station (Kalypsys, San Diego, CA). The assay plates were incubated at 37C for 16 h. After 1 uL of LiveBLAzerTM B/G FRET substrate was added using a Bioraptr Flying Reagent Dispenser (FRD) workstation (Beckman Coulter, Indianapolis, IN), the plates were incubated at room temperature for 2 h, and fluorescence intensity was measured by an Envision plate reader (PerkinElmer, Shelton, CT). For cell viability readout that measures cytotoxicity, 4uL/well of CellTiter-Glo reagent was added into the assay plates using a Bioraptr FRD. After 30 min incubation at room temperature, the luminescence intensity in the plates was measured using a ViewLux plate reader (PerkinElmer).
With `COP(N)(=O)SC` (stereo not given) the outcome was “inactive”.
For `CC(C)(C)OOC(C)(C)C`, the outcome was “inactive”.
In the case of `O=C(O)c1ccccn1`, the outcome is reported as “inactive”.
In the case of `Cc1cc(-c2cc(C)c(N)c(C)c2)cc(C)c1N`, the outcome is reported as “inactive”.
For `CC(NC(C)(C)C)C(=O)c1cccc(Cl)c1` (stereo not given), the outcome was “inactive”.
With `CCCN(CCC)c1c([N+](=O)[O-])cc(C(F)(F)F)cc1[N+](=O)[O-]` the outcome was “inactive”.
For `O=C1CCCN1`, the outcome was “inactive”.
In the case of `ClCCBr`, the outcome is reported as “inactive”.
With `C#CC(C)(C)NC(=O)c1cc(Cl)cc(Cl)c1` the outcome was “inactive”.
With `Nc1ccc(Cc2ccc(N)cc2)cc1` the outcome was “inactive”.
For `COC(=O)c1ccccc1N`, the outcome was “inactive”.
With `CC(C)OC(=O)Nc1cccc(Cl)c1` the “viability change, negative = cytotoxic” value was -22.9%.
In the case of `CCC[CH2][Sn]([Cl])([Cl])[Cl]`, the outcome is reported as “inactive”.
With `COc1ccc2c3c1O[C@H]1[C@@H](O)C=C[C@H]4[C@@H](C2)N(C)CC[C@@]341` the “viability change, negative = cytotoxic” value was -10.1% [at 81.1 µM].
With `Cc1cc(Cl)ccc1O` the outcome was “inactive”.
In the case of `CCCCN(CCCC)SN(C)C(=O)Oc1cccc2c1OC(C)(C)C2`, the outcome is reported as “inactive”.
For `O=c1n(Cl)c(=O)n(Cl)c(=O)n1Cl`, the outcome was “inactive”.
In the case of `Nc1ccccc1C(=O)O`, the outcome is reported as “inactive”.
With `CC(C)(C)C(O)(CCc1ccc(Cl)cc1)Cn1cncn1` (stereo not given) the “viability change, negative = cytotoxic” value was -0.428%.
In the case of `NCC(O)c1ccc(O)cc1` (stereo not given), the outcome is reported as “inactive”.
In the case of `CCCCCOC(=O)c1ccccc1C(=O)OCCCCC`, the outcome is reported as “inactive”.
For `CCN(CC)CCO`, the outcome was “inactive”.
With `Clc1ccc(Cl)cc1` the outcome was “inactive”.
In the case of `CCN(CC)c1ccccc1`, the outcome is reported as “inactive”.
For `ClCc1cccnc1`, the “viability change, negative = cytotoxic” value was -1.27%.
With `CCOC(=O)c1ccccc1C(=O)OCC` the “viability change, negative = cytotoxic” value was 8.28%.
For `CCCC1COC(Cn2cncn2)(c2ccc(Cl)cc2Cl)O1` (stereo not given), the outcome was “inactive”.
In the case of `BrCCBr`, the outcome is reported as “inactive”.
In the case of `COC(=O)NS(=O)(=O)c1ccc(N)cc1`, the outcome is reported as “inactive”.
In the case of `CC(Br)C(=O)O` (stereo not given), the outcome is reported as “inactive”.
With `CON(C)C(=O)Nc1ccc(Cl)c(Cl)c1` the outcome was “inactive”.
For `Cc1[nH]c(=O)n(C(C)(C)C)c(=O)c1Cl`, the “viability change, negative = cytotoxic” value was 36.7% [at 81.1 µM].
For `Oc1ccccc1Cl`, the outcome was “inactive”.
For `Cc1ccc([N+](=O)[O-])cc1C`, the outcome was “inactive”.
With `CCCCCCCCCCCC#N` the “viability change, negative = cytotoxic” value was -10.2% [at 81.1 µM].
In the case of `CCCCCCCCCl`, the outcome is reported as “inactive”.
For `CCCCOC(=O)c1ccccc1C(=O)OCCCC`, the outcome was “inactive”.
In the case of `CCNc1nc(NC(C)C)nc(SC)n1`, the outcome is reported as “inactive”.
With `O=S(=O)(c1ccc(Cl)cc1)c1cc(Cl)c(Cl)cc1Cl` the “viability change, negative = cytotoxic” value was 10%.
For `CCc1cccc(C)c1N(C(=O)CCl)C(C)COC` (stereo not given), the outcome was “inactive”.
